Experimental data taken from PubChem BioAssay (EPA / NIEHS).
Values joined by “and” are separate entries in the source; they are usually repeats but may differ in a detail not shown here. Equal entries are not always repeated. Results filed as inconclusive are left out. Where a structure was tested more than once in an assay, its records may differ in their call. Active and inactive are the calls of the source. Rule for the calls, unless noted: active = hit-call score of the fitted dose curve at least 0.9, where 1 is the maximum; inactive = score below 0.9.

Experiments:
[1] = molecular target: Paired box protein Pax-6 (Homo sapiens) (UniProt P26367); assay: ATG_Pax6_CIS: Attagene CIS-FACTORIAL HepG2 Assay for human Paired Box 6 (PAX6) (AID 2282956); conditions: HepG2 CIS-FACTORIAL PAX6 reporter transcription, RNA readout; actives raise or lower the signal
Summary of the method: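 Multiplexed cis-reporter HepG2 system; 24 h treatment; reporter mRNA read by RT-PCR/CE fluorescence; bidirectional fit vs DMSO.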

[2] = ATG_PXRE_CIS: Attagene CIS-FACTORIAL HepG2 Assay for human Pregnane X Receptor Element (PXRE) (AID 2282957); conditions: HepG2 Attagene CIS-FACTORIAL PXRE reporter, mRNA; actives raise or lower the signal
Summary of the method: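 HepG2 cells transiently transfected with cis-regulated multiple reporter transcription units; endogenous factor activity measured as reporter mRNA 24 h after dosing. RT-PCR, fluorescent primer extension, HpaI digestion, capillary electrophoresis; bidirectional fit versus DMSO baseline.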

[3] = ATG_PPRE_CIS: Attagene CIS-FACTORIAL HepG2 Assay for human Peroxisome Proliferator-activated Response Element (PPRE) (AID 2282958); conditions: HepG2 PPRE cis-element reporter, Attagene transcription factor profiling; actives raise or lower the signal
Summary of the method: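 PPRE activity in HepG2: transient cis-reporter transfection, 24 h compound incubation, reporter mRNA by RT-PCR and CE fluorescence; gain/loss fitted against DMSO.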

[4] = ATG_RORE_CIS: Attagene CIS-FACTORIAL HepG2 Assay for human RAR-related Orphan Receptor Element (RORE) (AID 2282959); conditions: HepG2 Attagene cis-factorial RORE reporter, mRNA; actives raise or lower the signal
Summary of the method: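 A 24-hour exposure of transfected HepG2 hepatoma cells precedes RNA isolation and reporter RT-PCR. Labeled products are digested with HpaI and resolved by capillary electrophoresis, with gain or loss of signal scored relative to DMSO.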

[5] = ATG_Sox_CIS: Attagene CIS-FACTORIAL HepG2 Assay for human SRY-box transcription factor (SOX) (AID 2282960); conditions: HepG2 Attagene cis-factorial SOX reporter, mRNA; actives raise or lower the signal
Summary of the method: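 HepG2, cis reporter units, 24 h exposure. Reporter mRNA: RT-PCR → FAM labelling → HpaI → CE fluorescence. Bidirectional fit vs DMSO.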

[6] = molecular target: Transcription factor Sp1 (Homo sapiens) (UniProt P08047); assay: ATG_Sp1_CIS: Attagene CIS-FACTORIAL HepG2 Assay for human Specificity Protein 1 (Sp1) (AID 2282961); conditions: HepG2 Sp1 cis-reporter transcription, actives raise or lower the signal
Summary of the method: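 Liver-derived HepG2 cells, cis-element reporter library, 24 h treatment; RNA isolated, cDNA amplified with reporter-specific primers, FAM-labeled fragments sized on capillary analyzer. DMSO baseline, bidirectional curve fit.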

[7] = ATG_SREBP_CIS: Attagene CIS-FACTORIAL HepG2 Assay for human Sterol Regulatory Element Binding (SREBP) (AID 2282962); conditions: HepG2 Attagene cis-factorial SREBP reporter, mRNA; actives raise or lower the signal
Summary of the method: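 mRNA induction of transfected cis-promoter reporters in HepG2 cells, 24 h post-dose. Detection: RT-PCR with 6-FAM-labelled products, HpaI digest, capillary electrophoresis. DMSO served as negative control and baseline.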

[8] = molecular target: Signal transducer and activator of transcription 3 (Homo sapiens) (UniProt P40763); assay: ATG_STAT3_CIS: Attagene CIS-FACTORIAL HepG2 Assay for human Signal Transducer and Activator of Transcription 3 (STAT3) (AID 2282963); conditions: HepG2, Attagene cis-factorial STAT3 reporter transcription; actives raise or lower the signal
Summary of the method: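 Endogenous STAT3-responsive cis-element activity was read in transiently transfected HepG2 cells after 24 h treatment. Reporter transcripts were quantified via RT-PCR and capillary electrophoresis, with DMSO as negative control and bidirectional curve fitting.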

[9] = ATG_TA_CIS: Attagene CIS-FACTORIAL HepG2 Assay for human TA Basal Promoter (AID 2282964); conditions: HepG2 Attagene CIS-factorial TA basal promoter reporter; actives raise or lower the signal
Summary of the method: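 Transient MRTU transfection of HepG2 preceded 24 h compound exposure. Reporter mRNA levels were then read by RT-PCR with capillary electrophoresis, and this background-control endpoint was fitted bidirectionally to DMSO.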

[10] = ATG_TCF_b_cat_CIS: Attagene CIS-FACTORIAL HepG2 Assay for human T-Cell-Factor with beta-catenin (TCF/b-cat) (AID 2282965); conditions: HepG2 TCF/beta-catenin cis-reporter transcription, actives raise or lower the signal
Summary of the method: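 Endogenous transcription factor activity is captured through cis-promoter reporter constructs transiently introduced into human HepG2 liver cells. Induced reporter mRNA is measured after 24 h and fitted bidirectionally relative to DMSO.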

[11] = ATG_TAL_CIS: Attagene CIS-FACTORIAL HepG2 Assay for human TAL Basal Promoter (AID 2282966); conditions: HepG2 Attagene cis-factorial TAL promoter reporter; actives raise or lower the signal;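 note: background control endpoint measuring basal TAL promoter reporter mRNA not a specific factor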
Summary of the method: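 HepG2 cells were transiently transfected with promoter-driven multiplexed reporter units and dosed for 24 h. Reporter mRNA was measured by RT-PCR with capillary electrophoresis fluorescence; bidirectional fits used DMSO as baseline, serving as a background control.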

[12] = ATG_TGFb_CIS: Attagene CIS-FACTORIAL HepG2 Assay for human Transforming Growth Factor (TGF) (AID 2282967); conditions: HepG2 Attagene CIS TGFb reporter, mRNA transcription; actives raise or lower the signal
Summary of the method: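 After a 24-hour incubation with compound, transfected HepG2 cells were lysed for RNA; reporter cDNA was amplified, fluorescently end-labeled and separated by CE. DMSO served as baseline for bidirectional fits.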

[13] = ATG_VDRE_CIS: Attagene CIS-FACTORIAL HepG2 Assay for human Vitamin D Receptor Element (VDRE) (AID 2282968); conditions: HepG2 VDRE cis-reporter transcription, actives raise or lower the signal
Summary of the method: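 Reporter mRNA induction, quantified by capillary electrophoresis of fluorescently labelled RT-PCR products, was read 24 h after dosing HepG2 cells carrying transiently transfected cis-regulated reporter units; gain or loss relative to DMSO.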

[14] = molecular target: X-box-binding protein 1 (Homo sapiens) (UniProt P17861); assay: ATG_Xbp1_CIS: Attagene CIS-FACTORIAL HepG2 Assay for human X-box Binding Protein 1 (XBP1) (AID 2282972); conditions: HepG2 XBP1 cis-element reporter, Attagene multiplex; actives raise or lower the signal
Summary of the method: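 Fluorescence-labelled cDNA fragments from reporter transcripts, separated by capillary electrophoresis, give the signal. Source: HepG2 cells transfected with promoter-driven reporter units, harvested 24 h post-dose. DMSO served as reference for bidirectional curve fitting.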

[15] = molecular target: Steroid hormone receptor ERR1 (Homo sapiens) (UniProt P11474); assay: ATG_ERRa_TRANS: Attagene TRANS-FACTORIAL HepG2 Assay for human Estrogen-Related Receptor alpha (ERRa) (AID 2282971; active = hit-call score of the fitted dose curve at least 0.9, where 1 is the maximum); conditions: HepG2 Attagene TRANS reporter, ERRa transactivation
Summary of the method: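 HepG2 cells transiently transfected with multiplexed GAL4-UAS reporter units reading chimeric ERRa-Gal4 activity; 24 h compound exposure. Reporter mRNA measured by RT-PCR, 6-FAM labelling, HpaI digest and capillary electrophoresis; gain of signal fitted versus DMSO baseline.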

[16] = ATG_GAL4_TRANS: Attagene TRANS-FACTORIAL HepG2 Assay for GAL4 (Internal Marker) (AID 2282976; active = hit-call score of the fitted dose curve at least 0.9, where 1 is the maximum); conditions: HepG2 Attagene TRANS GAL4 internal marker reporter
Summary of the method: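 HepG2 cells transiently transfected with multiplexed GAL4-UAS reporter constructs were dosed for 24 h. Reporter mRNA was measured by RT-PCR, 6-FAM primer extension, HpaI digestion and capillary electrophoresis, and gain of signal was fitted relative to DMSO.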

[17] = molecular target: Estrogen receptor (Homo sapiens) (UniProt P03372); assay: ATG_ERa_TRANS: Attagene TRANS-FACTORIAL HepG2 Assay for human Estrogen Receptor alpha (ERa) (AID 2282970; active = hit-call score of the fitted dose curve at least 0.9, where 1 is the maximum); conditions: HepG2 Attagene TRANS ERa GAL4 reporter, mRNA
Summary of the method: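 HepG2 cells transiently transfected with multiplexed GAL4-UAS reporter units; ERa activity read via exogenous chimeric NR-Gal4 protein. After 24 hour compound exposure, reporter mRNA measured by RT-PCR with 6-FAM labelling and capillary electrophoresis; gain-of-signal fitted relative to DMSO.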

[18] = molecular target: Estrogen-related receptor gamma (Homo sapiens) (UniProt P62508); assay: ATG_ERRg_TRANS: Attagene TRANS-FACTORIAL HepG2 Assay for human Estrogen-Related Receptor gamma (ERRg) (AID 2282977; active = hit-call score of the fitted dose curve at least 0.9, where 1 is the maximum;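 note: hits increase reporter signal over DMSO so potencies reflect activators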); conditions: HepG2 Attagene TRANS reporter, ERRg transactivation
Summary of the method: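 HepG2 cells transiently transfected with multiplexed GAL4-UAS reporter units driven by chimeric NR-Gal4 proteins; 24 h exposure. Reporter mRNA quantified by RT-PCR, fluorescent labelling, HpaI digestion and capillary electrophoresis; gain of signal vs DMSO.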

Chain of Signal transducer and activator of transcription 3 (Homo sapiens) (P40763 whole entry, looked up): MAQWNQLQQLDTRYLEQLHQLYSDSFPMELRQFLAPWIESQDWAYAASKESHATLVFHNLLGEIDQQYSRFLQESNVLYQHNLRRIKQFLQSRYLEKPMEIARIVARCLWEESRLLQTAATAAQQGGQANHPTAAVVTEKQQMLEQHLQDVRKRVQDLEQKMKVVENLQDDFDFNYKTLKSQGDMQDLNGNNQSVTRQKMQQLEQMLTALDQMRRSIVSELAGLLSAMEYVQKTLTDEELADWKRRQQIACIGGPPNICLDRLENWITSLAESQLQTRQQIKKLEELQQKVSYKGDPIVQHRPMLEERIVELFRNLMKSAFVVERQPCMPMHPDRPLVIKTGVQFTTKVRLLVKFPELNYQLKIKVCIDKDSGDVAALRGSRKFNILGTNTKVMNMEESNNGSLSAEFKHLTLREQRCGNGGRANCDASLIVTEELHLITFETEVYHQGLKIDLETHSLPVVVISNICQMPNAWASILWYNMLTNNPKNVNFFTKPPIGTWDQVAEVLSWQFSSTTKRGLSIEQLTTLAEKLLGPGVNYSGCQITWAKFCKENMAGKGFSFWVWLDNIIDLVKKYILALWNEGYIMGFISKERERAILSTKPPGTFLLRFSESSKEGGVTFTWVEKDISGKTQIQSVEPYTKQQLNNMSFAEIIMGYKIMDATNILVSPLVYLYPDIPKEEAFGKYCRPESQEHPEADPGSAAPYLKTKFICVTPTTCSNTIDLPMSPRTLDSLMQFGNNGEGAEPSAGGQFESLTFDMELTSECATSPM
Chain of Transcription factor Sp1 (Homo sapiens) (P08047 whole entry, looked up, the tested form may be a part): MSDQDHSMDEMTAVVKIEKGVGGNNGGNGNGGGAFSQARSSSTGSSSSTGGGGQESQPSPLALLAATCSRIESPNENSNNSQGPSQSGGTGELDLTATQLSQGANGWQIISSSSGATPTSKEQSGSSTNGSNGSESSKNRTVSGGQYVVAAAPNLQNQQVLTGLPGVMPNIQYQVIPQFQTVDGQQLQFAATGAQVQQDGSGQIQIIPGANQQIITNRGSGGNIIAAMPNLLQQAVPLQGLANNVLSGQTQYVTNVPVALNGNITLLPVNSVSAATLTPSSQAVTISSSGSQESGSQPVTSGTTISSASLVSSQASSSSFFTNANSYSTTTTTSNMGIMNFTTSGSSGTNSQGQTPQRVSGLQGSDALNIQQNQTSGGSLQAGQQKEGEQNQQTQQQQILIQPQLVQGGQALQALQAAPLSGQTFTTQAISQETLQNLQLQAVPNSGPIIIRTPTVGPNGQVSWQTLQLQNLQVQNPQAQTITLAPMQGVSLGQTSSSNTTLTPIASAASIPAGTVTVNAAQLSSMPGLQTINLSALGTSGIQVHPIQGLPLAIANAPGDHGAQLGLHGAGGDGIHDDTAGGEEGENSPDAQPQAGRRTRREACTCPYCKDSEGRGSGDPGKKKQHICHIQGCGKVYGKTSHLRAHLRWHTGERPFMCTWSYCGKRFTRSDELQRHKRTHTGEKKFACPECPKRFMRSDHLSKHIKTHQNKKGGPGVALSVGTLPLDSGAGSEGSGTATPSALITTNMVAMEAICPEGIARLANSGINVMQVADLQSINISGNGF
Chain of Paired box protein Pax-6 (Homo sapiens) (P26367 whole entry, looked up): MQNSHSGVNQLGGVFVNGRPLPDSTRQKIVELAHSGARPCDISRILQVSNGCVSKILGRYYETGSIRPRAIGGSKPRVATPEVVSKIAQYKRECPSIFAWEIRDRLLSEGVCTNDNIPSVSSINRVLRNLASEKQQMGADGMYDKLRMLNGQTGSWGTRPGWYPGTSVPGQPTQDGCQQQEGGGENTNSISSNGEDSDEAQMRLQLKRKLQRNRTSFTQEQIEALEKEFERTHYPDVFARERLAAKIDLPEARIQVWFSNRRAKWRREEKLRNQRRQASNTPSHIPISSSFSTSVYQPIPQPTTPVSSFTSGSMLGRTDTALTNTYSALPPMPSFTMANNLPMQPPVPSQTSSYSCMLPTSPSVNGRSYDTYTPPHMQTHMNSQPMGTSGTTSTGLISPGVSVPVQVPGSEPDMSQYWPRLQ
Chain of Steroid hormone receptor ERR1 (Homo sapiens) (P11474 whole entry, looked up, the tested form may be a part): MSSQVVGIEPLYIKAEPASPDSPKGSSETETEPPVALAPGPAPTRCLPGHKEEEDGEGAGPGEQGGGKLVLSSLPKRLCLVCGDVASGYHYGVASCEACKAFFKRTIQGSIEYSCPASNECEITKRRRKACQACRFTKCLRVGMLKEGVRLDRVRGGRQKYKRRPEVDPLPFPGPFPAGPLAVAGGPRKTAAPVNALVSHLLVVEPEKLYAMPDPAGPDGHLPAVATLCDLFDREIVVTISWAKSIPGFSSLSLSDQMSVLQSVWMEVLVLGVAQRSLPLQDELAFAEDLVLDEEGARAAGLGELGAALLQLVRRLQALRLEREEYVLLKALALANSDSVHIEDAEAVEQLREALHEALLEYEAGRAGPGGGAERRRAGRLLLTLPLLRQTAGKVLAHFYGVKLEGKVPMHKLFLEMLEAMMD
Chain of X-box-binding protein 1 (Homo sapiens) (P17861 whole entry, looked up, the tested form may be a part): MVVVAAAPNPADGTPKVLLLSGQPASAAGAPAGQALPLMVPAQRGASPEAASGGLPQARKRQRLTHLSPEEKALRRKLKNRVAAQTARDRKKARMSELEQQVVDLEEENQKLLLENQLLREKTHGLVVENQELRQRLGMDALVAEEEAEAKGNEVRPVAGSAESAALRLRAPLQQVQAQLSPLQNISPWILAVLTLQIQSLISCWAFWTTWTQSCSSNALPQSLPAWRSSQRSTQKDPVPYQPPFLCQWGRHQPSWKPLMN
Chain of Estrogen-related receptor gamma (Homo sapiens) (P62508 whole entry, looked up, the tested form may be a part): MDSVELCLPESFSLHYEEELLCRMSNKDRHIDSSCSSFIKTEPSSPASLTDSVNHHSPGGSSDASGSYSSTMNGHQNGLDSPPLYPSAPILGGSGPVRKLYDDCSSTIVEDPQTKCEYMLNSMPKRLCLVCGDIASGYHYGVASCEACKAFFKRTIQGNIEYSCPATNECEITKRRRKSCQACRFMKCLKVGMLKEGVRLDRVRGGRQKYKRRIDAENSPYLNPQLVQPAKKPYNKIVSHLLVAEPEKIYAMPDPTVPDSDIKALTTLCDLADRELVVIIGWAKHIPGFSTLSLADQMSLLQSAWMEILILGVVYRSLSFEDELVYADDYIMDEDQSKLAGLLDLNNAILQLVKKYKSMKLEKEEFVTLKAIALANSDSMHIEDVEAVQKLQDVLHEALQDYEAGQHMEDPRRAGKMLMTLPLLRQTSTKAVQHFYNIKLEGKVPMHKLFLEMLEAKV
Chain of Estrogen receptor (Homo sapiens) (P03372 whole entry, looked up, the tested form may be a part): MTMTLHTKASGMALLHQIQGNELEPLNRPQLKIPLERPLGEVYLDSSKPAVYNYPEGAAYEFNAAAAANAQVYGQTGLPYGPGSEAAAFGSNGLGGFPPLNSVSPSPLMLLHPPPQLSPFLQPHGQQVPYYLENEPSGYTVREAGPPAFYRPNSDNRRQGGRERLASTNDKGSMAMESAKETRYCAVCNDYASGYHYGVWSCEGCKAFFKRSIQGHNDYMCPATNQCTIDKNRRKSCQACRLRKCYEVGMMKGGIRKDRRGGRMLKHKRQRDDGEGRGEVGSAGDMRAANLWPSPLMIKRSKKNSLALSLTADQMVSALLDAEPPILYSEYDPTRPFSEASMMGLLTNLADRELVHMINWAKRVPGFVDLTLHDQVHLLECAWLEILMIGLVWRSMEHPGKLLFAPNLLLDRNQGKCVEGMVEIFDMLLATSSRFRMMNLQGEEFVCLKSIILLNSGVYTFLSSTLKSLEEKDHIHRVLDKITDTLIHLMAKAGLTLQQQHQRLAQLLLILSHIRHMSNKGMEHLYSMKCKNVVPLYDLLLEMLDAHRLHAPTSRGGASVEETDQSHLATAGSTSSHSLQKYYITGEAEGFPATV

## CCCCCCCCCCCC[N+](C)(C)C
[1]
  outcome: inactive
[2]
  AC50: 1.26 µM (active)
  outcome: inactive
[3]
  outcome: inactive
[4]
  outcome: inactive
[5]
  outcome: inactive
[6]
  outcome: inactive
[7]
  AC50: 26.1 µM (active) and 25.6 µM (active)
[8]
  outcome: inactive
[9]
  outcome: inactive
[10]
  outcome: inactive
[11]
  outcome: inactive
[12]
  outcome: inactive
[13]
  outcome: inactive
[14]
  AC50: 33.4 µM (active)
  outcome: inactive

## CN1C(=O)N(c2ccccc2Br)Cc2cnc(Nc3ccc4c(c3)OCC(CO)O4)nc21 (stereo unspecified)
[1]
  outcome: inactive
[2]
  outcome: inactive
[3]
  AC50: 2.65 µM (active)
[4]
  AC50: 1.84 µM (active)
[5]
  outcome: inactive
[6]
  outcome: inactive
[7]
  AC50: 21.1 µM (active)
[8]
  outcome: inactive
[9]
  AC50: 15.8 µM (active)
[10]
  AC50: 0.116 µM (active)
[11]
  AC50: 12.4 µM (active)
[12]
  outcome: inactive
[13]
  AC50: 4.14 µM (active)
[15]
  outcome: inactive
[14]
  AC50: 9.79 µM (active)
[16]
  outcome: inactive

## CCCOC(=O)c1cc(O)c(O)c(O)c1
[1]
  outcome: inactive
[2]
  outcome: inactive
[3]
  AC50: 21 µM (active)
[4]
  outcome: inactive
[5]
  outcome: inactive
[6]
  outcome: inactive
[7]
  outcome: inactive
[8]
  outcome: inactive
[9]
  outcome: inactive
[10]
  outcome: inactive
[11]
  outcome: inactive
[12]
  outcome: inactive
[13]
  outcome: inactive
[17]
  AC50: 14.5 µM (active)
[14]
  outcome: inactive

## CCCCCCCCCC(=O)O
[1]
  outcome: inactive
[2]
  AC50: 27.4 µM (active)
  outcome: inactive
[4]
  outcome: inactive
[5]
  outcome: inactive
[6]
  outcome: inactive
[7]
  AC50: 104 µM (active)
  outcome: inactive
[8]
  outcome: inactive
[9]
  outcome: inactive
[11]
  outcome: inactive
[12]
  outcome: inactive
[13]
  outcome: inactive
[15]
  outcome: inactive
[14]
  outcome: inactive
[16]
  outcome: inactive

## Cc1cc2c(cc1C(F)(F)F)N(C(=O)Nc1ccc(Oc3cccnc3C)nc1)CC2
[1]
  outcome: inactive
[2]
  outcome: inactive
[3]
  outcome: inactive
[4]
  outcome: inactive
[5]
  outcome: inactive
[6]
  outcome: inactive
[7]
  outcome: inactive
[8]
  outcome: inactive
[9]
  outcome: inactive
[10]
  outcome: inactive
[11]
  outcome: inactive
[12]
  outcome: inactive
[13]
  outcome: inactive
[14]
  outcome: inactive
[18]
  outcome: inactive

## Cc1ncc(CO)c(CO)c1O
[1]
  outcome: inactive
[2]
  outcome: inactive
[3]
  outcome: inactive
[4]
  outcome: inactive
[5]
  outcome: inactive
[6]
  outcome: inactive
[7]
  outcome: inactive
[8]
  outcome: inactive
[9]
  outcome: inactive
[10]
  outcome: inactive
[11]
  outcome: inactive
[12]
  outcome: inactive
[13]
  outcome: inactive
[14]
  outcome: inactive
[16]
  outcome: inactive

## OC12N=C(c3ccccc3)SC1Cc1cc(Cl)ccc12 (stereo unspecified)
[1]
  outcome: inactive
[2]
  AC50: 4.27 µM (active)
[3]
  AC50: 0.0507 µM (active)
[4]
  outcome: inactive
[5]
  outcome: inactive
[6]
  outcome: inactive
[7]
  outcome: inactive
[8]
  outcome: inactive
[9]
  outcome: inactive
[10]
  outcome: inactive
[11]
  outcome: inactive
[12]
  outcome: inactive
[13]
  outcome: inactive
[17]
  AC50: 3.97 µM (active)
[15]
  outcome: inactive
[14]
  outcome: inactive
[16]
  outcome: inactive
[18]
  outcome: inactive
